# According to PubChem BioAssay AID463173 (ICCB-Longwood Screening Facility, Harvard Medical School, 2010):
# Screen size: about 52,000 compounds; about 1,700 (3.3%) were called active. Rule as the data show it: active = survival mostly below about 52% (no sharp cut-off); inactive = mostly above about 56%. The list comes from a sample in which actives are over-represented; it also holds similar structures and randomly drawn compounds.
# Test system: Wild type
# Assay: growth inhibition of S. aureus wild type versus tarO mutant, primary screen, teichoic acid synthesis inhibitors, RN4220, OD600 (AID 463173)
# Conditions: S. aureus RN4220 wild type/DeltatarO growth, OD600, 18 h, hits give low values, screened at 18.75 µg/mL (by protocol)
row,Structure (SMILES),survival
1,COc1ccc(Cc2nc3ccc(C(=O)NCCc4ccc(OC)c(OC)c4)cc3o2)cc1,68% (inactive)
2,CCn1cc(/C=C(\NC(=O)c2ccccc2Cl)C(=O)NCCCn2ccnc2)c2ccccc21,121% (inactive)
3,COC(=O)c1ccccc1NC(=O)c1c(C)oc2ncn(C)c(=O)c12,95% (inactive)
4,O=C1CC(c2ccc(Br)cc2)c2c(ccc3ccccc23)N1 (configuration not stated),39% (inactive)
5,Cc1ccc(C)c(S(=O)(=O)c2cn(C)c3cc(F)c(F)cc3c2=O)c1,81% (inactive)
6,COc1ccccc1CNC(=O)CCn1cnc2ccccc2c1=O,-6% (active)
7,CCOc1ccccc1NC(=O)CSc1c(C)cnc2c1c(=O)n(C)c(=O)n2C,67% (inactive)
8,O=S(=O)(NCc1ccc(F)cc1)c1ccc2[nH]c3c(c2c1)CCCC3,-3% (active)
9,COc1ccccc1CNc1nc(-c2ccco2)nn1C(=O)c1cc(OC)c(OC)c(OC)c1,69% (inactive)
10,O=C(NCCc1ccccc1)C1CCN(c2ncnc3c2nc2n3CCCCC2)CC1,-4% (active)
11,COc1ccccc1CCNC(=O)c1cc2ccccn2n1,152% (inactive)
12,COc1ccc(Cl)cc1-n1nnc(-c2nc(-c3ccc4c(c3)OCO4)no2)c1C,71% (inactive)
13,COc1ccc(-n2ccnc(NCc3ccccc3OC)c2=O)cc1,85% (inactive)
14,COc1ccccc1OC(C)C(=O)N1CCC(c2nc3ccccc3s2)CC1 (configuration not stated),-2% (active)
15,O=S(=O)(NCc1ccc(F)cc1)c1ccc2[nH]c3c(c2c1)CCCCC3,55% (inactive)
16,C1CN(C(N2CCOCC2)N2CCOCC2)CCO1,104% (inactive)
17,COc1ccc(N(C)C(=O)c2cc3c(s2)-c2ccccc2OC3)cc1,13% (active)
18,CCOC(=O)c1cnc2cc(C(F)(F)F)ccc2c1Nc1cc(C)ccc1OC,67% (inactive)
19,COc1ccc(CCNC(=O)C(=O)NCC(c2cccs2)S(=O)(=O)c2ccc(F)cc2)cc1 (configuration not stated),73% (inactive)
20,Cc1cccc(OC(=O)c2cc(-c3ccc4c(c3)OCCO4)on2)c1C,-6% (active)
21,CCCn1c(SCC(O)c2ccccc2)nc2ccccc21 (configuration not stated),86% (inactive)
22,COc1ccc(C(=O)N2c3ccc(C)cc3C(C)(c3ccccc3)CC2(C)C)cc1 (configuration not stated),45% (inactive)
23,CCn1c(COc2ccc(Cl)cc2Cl)nc2ccccc21,78% (inactive)

row,Structure (SMILES),survival
1,CCc1nc2ccccc2n1CCCCOc1ccc(C)cc1,1% (active)
2,Cc1nc(C)c(-c2csc(NCc3ccccc3)n2)s1,123% (inactive)
3,CCCCn1nc(NC(=O)c2cccc(Cl)c2)c2cc3ccccc3nc21,86% (inactive)
4,CCOc1ccc(N(C)C(=O)C2CCN(S(=O)(=O)c3c(C)noc3/C=C/c3ccc(C)cc3)CC2)cc1,153% (inactive)
5,CCCCCn1c(CCCNC(=O)c2cccc(C)c2)nc2ccccc21,50% (inactive)
6,CCN(CCCNC(=O)c1nn(-c2ccc(C)cc2)c(=O)c2c1c1ccccc1n2C)c1ccccc1,82% (inactive)
7,COc1ccc(Cl)cc1NC(=O)C(C)N1Cc2ccccc2C1=O (configuration not stated),85% (inactive)
8,CC(=O)N1c2c(cc(Br)cc2S(=O)(=O)N2CCN(c3cc(C)ccc3C)CC2)CC1C (configuration not stated),72% (inactive)
9,CC(C)COc1ccc(C(=O)Nc2cc3nn(-c4ccccc4)nc3cc2Cl)cc1,57% (inactive)
10,CCOC(=O)C1CCCN(c2c(C(=O)c3ccc(C)cc3)cnc3ccc(OCC)cc23)C1 (configuration not stated),2% (active)
11,CCOC(=O)CNC(=O)CSc1cn(CC(=O)N2CCCCCC2)c2ccccc12,99% (inactive)
12,O=C(c1noc2c1CCCCC2)N1CCN(c2cccc(Cl)c2)CC1,73% (inactive)
13,COc1ccccc1NC(=O)c1cn(-c2ccccc2)nc1-c1ccccc1,81% (inactive)
14,CCc1ccc(-n2nc3cc(C)c(NC(=O)c4cc(OC)cc(OC)c4)cc3n2)cc1,69% (inactive)
15,COc1ccc(OC)c(CNC(=O)C2CCN(S(=O)(=O)c3cn(C)cn3)CC2)c1,82% (inactive)
16,COc1ccc(C2C(=O)N(C3CCC(C)CC3)CC(=O)N2CCC2=CCCCC2)cc1OC (configuration not stated),-3% (active)
17,COc1cccc(C(=O)Nc2ccccc2-c2nc3ccccc3s2)c1,42% (inactive)
18,Cc1cc(OC(C)C(=O)Nc2cccc(-c3nc4ccccc4o3)c2)cc(C)c1Cl (configuration not stated),55% (inactive)
19,CC(C)N(C(=O)c1cc2c(Cl)nc3ccccc3c2s1)C1CCCCC1,-1% (active)
20,COc1cccc(NC(=O)C2CCCN(c3ncnc4onc(C)c34)C2)c1 (configuration not stated),72% (inactive)
21,Cc1ccc(-c2cc(C(=O)Nc3c(C(=O)c4ccc(C)c(F)c4)oc4ccccc34)no2)cc1,93% (inactive)
22,O=C(CSc1nc2ccccc2c(=O)n1-c1ccccc1)N1CCOCC1,104% (inactive)
23,CCOC(=O)c1ccc(CNS(=O)(=O)c2c(C)ccc3nsnc23)o1,105% (inactive)

row,Structure (SMILES),survival
1,C=C(C)CSc1nc2sc3c(c2c(=O)n1CCCC)CCCC3,0% (active)
2,CCc1ccc(NC(=O)c2oc3c(c2C)-c2[nH]ncc2CC3)cc1,59% (inactive)
3,COc1ccc(-c2cc(C(F)(F)F)nc(SCC(=O)N3CCCCC3)n2)cc1,97% (inactive)
4,Cc1nnc(N2C(=O)c3oc4ccccc4c(=O)c3C2c2ccc(C(C)(C)C)cc2)s1 (configuration not stated),129% (inactive)
5,CCOC(=O)c1c(NC(=O)c2ccc(C)cc2)sc2c1CCCCC2,-1% (active)
6,Cc1ccc(CNC(=O)Cc2c(C(=O)O)c(C)cn2C)cc1,85% (inactive)
7,CC1=C(C(=O)Nc2cccc(C(F)(F)F)c2)C2(CCCCC2)OC1=O,88% (inactive)
8,Cc1ccccc1Nc1c(-c2ccc(Cl)s2)nc2c(C)cccn12,69% (inactive)
9,Cc1nc2ccc(S(=O)(=O)NC(C(=O)NCc3ccc(Cl)cc3)C(C)C)cc2s1 (configuration not stated),133% (inactive)
10,COc1ccc(NC(=O)Cn2cc(S(=O)(=O)c3ccccc3)c(=O)c3cc4c(cc32)OCO4)cc1,79% (inactive)
11,Cc1ccc(C2=NN(CC(=O)NCCN(CC(C)C)CC(C)C)C(=O)CC2)cc1,129% (inactive)
12,CCOc1ccc(S(=O)(=O)c2c(C(=O)c3ccc(CC)cc3)cnc3ccc(C)cc23)cc1,87% (inactive)
13,O=C(Nc1ccccc1)NC1(C(=O)Nc2ccc(-n3cnnn3)cc2)CCCCC1,123% (inactive)
14,Cc1cc(N2CCC(C(=O)N(CC(C)C)CC(C)C)CC2)n2nc(C)c(-c3ccc(Cl)cc3)c2n1,91% (inactive)
15,COCCCNC(=O)C1CCN(Cc2cc3ccccc3n2Cc2ccccc2C)CC1,78% (inactive)
16,Cc1cn2c(=O)cc(COc3ccc(NC(=O)c4cccc(F)c4)cc3)nc2s1,122% (inactive)
17,COc1ccc(NC(=O)N2CCN(c3cc(-c4noc(C)n4)ccc3C)CC2)c(OC)c1,133% (inactive)
18,CCOC(=O)c1ccc(NC(=O)CSc2nc(-c3cccs3)cc(C(F)(F)F)c2C#N)cc1,85% (inactive)
19,Cc1ccc(CNC(=O)c2cc3c(s2)-c2ccccc2SC3)cc1,120% (inactive)
20,O=C(CCn1cnc2onc(-c3ccc(F)cc3)c2c1=O)N1CCN(c2ccccc2F)CC1,-6% (active)
21,CCc1nn2c(=O)cc(COC(=O)c3cccc(NC(=O)c4ccccc4C)c3)nc2s1,91% (inactive)
22,Cc1ccc(NC(=O)C2CCCN2S(=O)(=O)c2ccc3c(c2)CCCC(=O)N3)cc1Cl (configuration not stated),113% (inactive)
23,N#Cc1ccc(N2CCCCC2)cc1,119% (inactive)

row,Structure (SMILES),survival
1,CC(C)c1ccc(Nc2c(-c3ccccc3O)nc3cnccn23)cc1,61% (inactive)
2,CCOc1cc(Cl)c(S(=O)(=O)n2cc(C)nc2CC)cc1Cl,-7% (active)
3,CCN(CC)C(=O)C(C(F)(F)F)C(F)(F)F,103% (inactive)
4,Cc1nn(C(=O)c2ccc(Br)cc2)c(C)c1Sc1ccccc1,-4% (active)
5,Cc1cccc(Cc2c(C)nc3nc(SCC(=O)NCc4ccccc4)nn3c2C)c1,71% (inactive)
6,O=C(c1cn(CCOc2ccc(Cl)cc2)c2ccccc12)C1CCCCC1,9% (active)
7,O=C(NCCC1=CCCCC1)c1ccc2c(=O)n3nc(Nc4ccccc4)sc3nc2c1,72% (inactive)
8,O=C(NCC1CCCO1)c1ccc(NC(=O)c2ncn[nH]2)cc1 (configuration not stated),98% (inactive)
9,CCOc1ccccc1N1CC(c2nc3ccccc3n2CCCCOc2cc(C)ccc2C)CC1=O (configuration not stated),43% (inactive)
10,Cc1ccc(-n2c(SCc3ccccc3F)nc3[nH]ncc3c2=O)cc1Cl,77% (inactive)
11,COc1ccccc1-c1nc(SCC(=O)c2ccccc2)n[nH]1,77% (inactive)
12,Fc1ccc(-c2cn3cc(Cc4ccccc4Cl)sc3n2)cc1,53% (inactive)
13,Cc1ccc(CNC(=O)C(C)n2nc(C)c3sc4ccccc4c3c2=O)cc1 (configuration not stated),105% (inactive)
14,COc1ccc(-c2nc(S(=O)(=O)c3ccc(C)cc3)c(N3CCCCC3)o2)cc1,63% (inactive)
15,CCOc1ccc(S(=O)(=O)Nc2ccc3oc4c(c3c2)CC(C)CC4)cc1 (configuration not stated),60% (inactive)
16,Clc1cccc(Nc2ncnc3c2nc2n3CCCCC2)c1,-1% (active)
17,O=c1c2ccccc2n(Cc2cccc(Cl)c2)c(=O)n1CCc1ccccc1,39% (active)
18,CC(C)CCOc1ccc(C2N=C(N)Nc3nc4ccccc4n32)cc1 (configuration not stated),-15% (active)
19,O=C(NCc1ccccc1Cl)c1cc2c(s1)-c1ccccc1SC2,74% (inactive)
20,COc1ccc(CCC(=O)NC2CC(=O)N(c3ccc(OC)cc3)C2)cc1 (configuration not stated),79% (inactive)
21,CCn1c(C(=O)N2CCC(C(=O)N3CCN(c4ccc(OC)cc4)CC3)CC2)cc2sccc21,62% (inactive)
22,CCc1nnc(SC(CC)C(=O)NCCOC)c2cc3occc3n12 (configuration not stated),105% (inactive)
23,CC1(c2ccccc2)CC(C)(C)N(C(=O)c2cccc(Cl)c2)c2ccccc21 (configuration not stated),6% (active)
